This is a sample that favours compounds with a hit; in the whole collection about 1.2% have one here.
GRK2 aptamer HTS: compounds blocking aptamer binding on GRK2 – biochemical, human GRK2, bead flow cytometry, HTS, primary screen; Beta-adrenergic receptor kinase 1 (Homo sapiens), P25098; FAM-aptamer displacement from GRK2; inhibition of aptamer binding, % at 10 µM; actives 0.59% (n = 330,000);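 active = inhibition of aptamer binding above 40%, roughly 3 SD of noise, on plates passing a quality check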;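 also: median bead fluorescence of bound FAM aptamer so fluorescent compounds give negative values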
Target sequence (P25098 whole entry, looked up): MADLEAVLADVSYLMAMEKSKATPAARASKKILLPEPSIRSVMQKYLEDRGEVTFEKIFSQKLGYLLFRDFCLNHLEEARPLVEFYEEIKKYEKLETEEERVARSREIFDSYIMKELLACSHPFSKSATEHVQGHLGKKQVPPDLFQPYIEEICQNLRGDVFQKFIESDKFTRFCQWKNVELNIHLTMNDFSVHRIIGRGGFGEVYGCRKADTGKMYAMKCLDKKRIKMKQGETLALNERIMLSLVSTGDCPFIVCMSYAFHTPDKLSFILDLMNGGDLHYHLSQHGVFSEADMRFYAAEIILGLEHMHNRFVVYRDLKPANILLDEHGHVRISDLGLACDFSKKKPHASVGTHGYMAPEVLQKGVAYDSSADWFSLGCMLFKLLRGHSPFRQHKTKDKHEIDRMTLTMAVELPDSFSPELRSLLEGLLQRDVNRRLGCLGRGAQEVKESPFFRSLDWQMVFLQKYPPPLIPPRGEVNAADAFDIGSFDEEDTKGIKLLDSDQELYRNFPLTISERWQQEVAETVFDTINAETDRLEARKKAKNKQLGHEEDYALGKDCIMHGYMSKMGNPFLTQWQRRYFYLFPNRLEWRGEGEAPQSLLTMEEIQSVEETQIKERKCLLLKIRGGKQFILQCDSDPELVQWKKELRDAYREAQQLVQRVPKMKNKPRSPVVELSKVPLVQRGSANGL
beta cell repl: inducers of MIN6 beta-cell proliferation, primary screen, ATP luminescence, uHTS; actives 0.29% (n = 330,000); MIN6 cells proliferation, ATPlite luminescence, 48 h; cells starved in 0.2% serum; 100% = growth in 10% serum; proliferation, % at 10 µM;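 active = compounds whose signal lies at least 3.5 SD above the mean of all wells on their plate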;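 also: 0% = DMSO-treated cells in low-serum medium and 100% = 10% serum control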
NTR1 agonist: agonists of human NTR1, primary screen, imaging, U2OS cells, beta-arrestin-GFP, high content | Neurotensin receptor type 1 (Homo sapiens), P30989 | NTR1-U2OS beta-arrestin-GFP spot imaging, agonist mode | actives 0.17% (n = 330,000) | activation, % at 20 µM;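 active = activation at or above 40% of the spot to cytoplasm intensity ratio, with at least 20 cells analyzed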;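 also: 0% = DMSO without peptide and 100% = 100 nM NTR1 peptide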
Platelet DG rel: inhibitors of platelet dense granule secretion, primary screen, cell-based, MLPCN, human platelets; human platelet-rich plasma, SFLLRN dense granule ATP release, luminescence; inhibition, %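 (compounds screened at 7.5 µM in platelet-rich plasma)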; actives 0.22% (n = 300,000); AID 1663, 2009;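 active = mean replicate score, as percent of positive control, at or above 50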
GRK2 CP1: GRK2 aptamer-displacing inhibitors, retest, confirmation, biochemical, cherry pick 1, bead flow cytometry. bead-bound GRK2, FAM-aptamer displacement. aptamer displacement, % at 10 µM. actives 4% (n = 2,000). shares compounds with GRK2 aptamer HTS;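 active = aptamer displacement above 40%, near three times the noise of non-fluorescent compounds, on plates passing quality checks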;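 also: negative values mostly reflect intrinsic compound fluorescence rather than true enhancement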
FAM quench CP1: aptamer fluorescence quenching in GRK2 counter-screen. shares compounds with GRK2 aptamer HTS. Carboxyfluorescein RNA aptamer on beads, flow cytometry quenching; active compounds read low. fluorescence response (% of DMSO), % at 10 µM. 2,000 tested, under 10 active. AID 504580;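 active = compounds that quench the bead-bound fluorescent RNA probe, cutting fluorescence to under half of the solvent control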;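 also: counterscreen run without GRK2 so only probe quenching by compound is measured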
GRK2 CP2: GRK2 aptamer-displacing inhibitors, hit retest, confirmation, biochemical, cherry pick 2, bead flow cytometry; AID 504782, 2011; bead-bound GRK2, FAM-aptamer displacement; 360 tested, under 10 active; inhibition of aptamer binding, % at 10 µM; shares compounds with GRK2 aptamer HTS;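 active = inhibition of aptamer binding above 40%, about triple the noise seen with nonglowing compounds, on plates passing quality control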;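 also: negative values mostly come from compounds that fluoresce themselves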
FAM quench CP2: aptamer fluorescence quenching in GRK2 counter-screen. shares compounds with GRK2 aptamer HTS. carboxyfluorescein RNA aptamer beads, flow cytometry quenching; active compounds read low. fluorescence response vs DMSO, % at 10 µM. 360 tested, under 10 active. AID 588494;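 active = response vs DMSO under 50%, meaning signal dropped by over half, treated as fluorescence quencher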;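 also: labelled aptamer on streptavidin beads without GRK2 as a quench counter-screen; 100% = bead fluorescence of DMSO wells and lower means quenching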
* marks the source's active call; other numbers are inactive results.

How did CCCCN1C(C(=O)Nc2ncccn2)=C(O)c2ccccc2S1(=O)=O do in these assays?
GRK2 aptamer HTS: 4; beta cell repl: -1; NTR1 agonist: 0; Platelet DG rel: 10; GRK2 CP1: -1; FAM quench CP1: 96

How did COc1ccc(CC(=O)Nc2ccc(N3CCCC3)c(C)c2)cc1 do in these assays?
GRK2 aptamer HTS: 0; beta cell repl: -2; NTR1 agonist: 1; Platelet DG rel: 3

What do the screens show for `O=C(O)C1C2CCC(C2)C1C(=O)NCc1ccccn1` (configuration not stated)?
GRK2 aptamer HTS: 0; beta cell repl: 1; NTR1 agonist: -1; Platelet DG rel: -2

How did O=C(c1ccco1)N(CCCN1CCOCC1)c1nc(-c2ccc(Cl)cc2)cs1 do in these assays?
GRK2 aptamer HTS: 2; beta cell repl: -1; NTR1 agonist: 7; Platelet DG rel: 2; GRK2 CP1: 1; FAM quench CP1: 103

How did O=C(NCC1CCCO1)C1CCCN1C(=O)NC1CCCCC1 (configuration not stated) do in these assays?
GRK2 aptamer HTS: 4; beta cell repl: -5; NTR1 agonist: -2; Platelet DG rel: -4

How did COc1cccc(N=C2CC(C)(C)CC(=O)/C2=C(/O)c2ccccc2)c1 do in these assays?
GRK2 aptamer HTS: 95*; beta cell repl: -1; NTR1 agonist: 0; Platelet DG rel: 2; GRK2 CP1: 5; FAM quench CP1: 99

Results for Oc1ccc(/C=N/N2CCN(C3c4ccccc4-c4ccccc43)CC2)cc1 ?
GRK2 aptamer HTS: 0; beta cell repl: -4; NTR1 agonist: 38; Platelet DG rel: -1

Results for Cc1ccc(N2C(=O)N(CC(=O)Nc3cc(C)cc(C)c3)C(=O)C2C)cc1 (configuration not stated) ?
GRK2 aptamer HTS: 2; beta cell repl: -2; NTR1 agonist: -1; Platelet DG rel: -4

What do the screens show for `CCOCCc1nnc(NC(=O)CCS(=O)(=O)c2ccccc2)s1`?
GRK2 aptamer HTS: 5; beta cell repl: 0; NTR1 agonist: 1; Platelet DG rel: 1; GRK2 CP1: 6; FAM quench CP1: 97

How did O=C(COc1ccc(C2SCCS2)cc1)NNC(=O)C(Cl)Cl do in these assays?
GRK2 aptamer HTS: 46*; beta cell repl: -3; NTR1 agonist: 1; Platelet DG rel: 1; GRK2 CP1: 2; FAM quench CP1: 105

What do the screens show for `COc1ccc(CCNC(=O)Cc2cccc(C(F)(F)F)c2)cc1OC`?
GRK2 aptamer HTS: 2; beta cell repl: -1; NTR1 agonist: 1; Platelet DG rel: -7

Results for CCOC(=O)c1ccc(N2C(=O)c3n[nH]c(C)c3C2c2ccc(OC)cc2OC)cc1 (configuration not stated) ?
GRK2 aptamer HTS: 0; beta cell repl: -2; NTR1 agonist: 12; Platelet DG rel: -5

How did CC(C)CCNC(=O)CCn1c(=S)oc2ccccc21 do in these assays?
GRK2 aptamer HTS: 43*; beta cell repl: 0; NTR1 agonist: -1; Platelet DG rel: 0; GRK2 CP1: 1; FAM quench CP1: 97

Results for Cc1c(NC(=O)c2n[nH]c(=O)c3ccccc23)c(=O)n(-c2ccccc2)n1C ?
GRK2 aptamer HTS: 81*; beta cell repl: -1; NTR1 agonist: 0; Platelet DG rel: 8; GRK2 CP1: -1; FAM quench CP1: 109

How did N#CC1=C(S)N(c2ccc(F)cc2)C(c2ccco2)NC1=O (configuration not stated) do in these assays?
GRK2 aptamer HTS: 0; beta cell repl: -3; NTR1 agonist: 3; Platelet DG rel: -6

What do the screens show for `COc1cc(CCC(=O)NCc2ccc(F)cc2)cc(OC)c1OC`?
GRK2 aptamer HTS: 35; beta cell repl: 2; NTR1 agonist: -1; Platelet DG rel: 19; GRK2 CP1: -6; FAM quench CP1: 96

What do the screens show for `CC1(C)C2CC[C@]3(C)C(CC=C4[C@@H]5C[C@@](C)(CO)[C@@H](O)C[C@]56C[C@@H](OC6=O)[C@]43C)[C@@]2(C)CC[C@@H]1O` (some centres not stated)?
GRK2 aptamer HTS: 0; beta cell repl: -2; NTR1 agonist: 0; Platelet DG rel: 0

What do the screens show for `O=C(CSc1n[nH]c(=O)n1C1CC1)NCc1ccccc1`?
GRK2 aptamer HTS: 2; beta cell repl: -2; NTR1 agonist: 0; Platelet DG rel: 8

How did CCOCCCNC(=O)C(NC(=O)c1ccccc1O)c1ccc(C)cc1 (configuration not stated) do in these assays?
GRK2 aptamer HTS: 0; beta cell repl: 0; NTR1 agonist: 1; Platelet DG rel: 0

Results for O=C(CCS(=O)(=O)c1ccc(Br)cc1)Nc1ccccn1 ?
GRK2 aptamer HTS: 14; beta cell repl: 0; NTR1 agonist: -2; Platelet DG rel: 8; GRK2 CP1: 4; FAM quench CP1: 99

How did CC(C)c1ccc(N2C(=O)CC(NNC(=O)c3cccnc3)C2=O)cc1 (configuration not stated) do in these assays?
GRK2 aptamer HTS: 98*; beta cell repl: -4; NTR1 agonist: 0; Platelet DG rel: -17; GRK2 CP1: 2; FAM quench CP1: 98

What do the screens show for `Cc1c(NC(=O)NC(C)N2C(=O)C3C4C=CC(C4)C3C2=O)c(=O)n(-c2ccccc2)n1C` (configuration not stated)?
GRK2 aptamer HTS: 81*; beta cell repl: 0; NTR1 agonist: 0; Platelet DG rel: -2; GRK2 CP1: 3; FAM quench CP1: 101

Results for CCC(=O)N1c2ccc(S(=O)(=O)CCC(=O)Nc3ccc(OC)cc3OC)cc2CC1C (configuration not stated) ?
GRK2 aptamer HTS: 5; beta cell repl: -2; NTR1 agonist: 1; Platelet DG rel: -2; GRK2 CP2: -29; FAM quench CP2: 102

How did O=c1[nH]c(CN2CCN(c3ccccc3)CC2)nc2ccccc12 do in these assays?
GRK2 aptamer HTS: 0; beta cell repl: -3; NTR1 agonist: 1; Platelet DG rel: -1; GRK2 CP2: 10; FAM quench CP2: 101
